Screening data: PubChem BioAssay, National Center for Advancing Translational Sciences (NCATS)
ATXN2 expr inh = reduces ATXN2 reporter expression in HEK-293 cells; AID 1745845; actives 0.72% (n = 360,000); Potency, µM (top dose mostly 57 µM), without a hit: top-dose activity change, negative = inhibition, hits mostly inhibitors; HEK-293 ATXN2-luciferase reporter, luminescence, 24 h; note: % is set by controls: 0 for no effect and ±100 for the full control effect; nearly all actives have a fitted effect of over 55% in size
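ATXN2-luciferase reporter cells (luciferase flanked by upstream and downstream ATXN2 gene portions) were treated 24 h at 37 °C with compounds at up to 57 uM. SteadyGlo luminescence gave expression; GF-AFC fluorescence gave viability.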
Nrf2 block = Nrf2 pathway inhibition; A549 ARE-Fluc reporter, luciferase luminescence, 18-24 h; Potency, µM (series often up to 46 µM), for the others: at the top dose activity change, negative = inhibition, usual class: inhibitors; actives 2.1% (n = 360,000); AID 504444; note: % is set by controls: 0 for no effect and ±100 for the full control effect; nearly all actives have a fitted effect of over 60% in size
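In this cell-based qHTS, ARE-driven firefly luciferase in A549 cells reports Nrf2 activity; the luminescent signal after BugLite lysis is the measured value, with a prior CellTiter-Fluor read for cell health.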
TGFb SMAD3 inh = TGF-b pathway inhibition; Potency, µM (series often up to 46.1 µM), for inactives: at the top dose activity, negative = inhibition, actives largely listed as inhibitors; HepG2 CAGA-GFP TGF-b/SMAD3 reporter, GFP fluorescence, 18 h; TGF-beta stimulated, 500 pg/mL final; actives 1.2% (n = 410,000); AID 588855; note: % is set by controls: 0 for no effect and ±100 for the full control effect; nearly all actives have a fitted effect of over 65% in size
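First, reporter cells (HEPG2 CAGA-GFP) rested 2 h at 37 degrees C. Next, compounds were pinned in and TGF-beta added to 500 pg/mL final. After 18 h, GFP was imaged per cell and summed per well.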
HepG2 viability = kills HepG2 cells in TGF-b inhibitor counter-screen; Potency, µM (series often up to 46.1 µM), inactives show at the top dose activity change, negative = cytotoxicity, actives largely listed as cytotoxic; AID 588856; actives 0.76% (n = 410,000); HepG2 CAGA-GFP viability, ATP luminescence, 18 h
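CellTiter-Glo luminescence gave cytotoxicity after 18 hours at 37 degrees C. The cells were HepG2 CAGA-GFP in 1% FBS DMEM, stimulated with 500 pg/mL TGF-beta after compound addition. %Activity was normalised to no-cell wells (complete cell-killing) and DMSO (no toxicity), and curves were fitted and classified.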
A549 viability = A549 cytotoxicity, counter-screen for Nrf2 inhibitors; AID 504648; Potency, µM (top dose mostly 46 µM), inactives show at the top dose activity change, negative = cytotoxicity, hits mostly inhibitors; actives 0.16% (n = 390,000); A549 ARE-Fluc cells, CellTiter-Fluor viability, 18-24 h; note: % is set by controls: 0 for no effect and ±100 for the full control effect
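A549 ARE_Fluc cells in 5% FBS OPTI-MEM were exposed to compounds in concentration-response for 18-24 h at 37 deg C. Viability was read by CellTiter-Fluor fluorescence (Ex 405/Em 525) after 30 min, before the luciferase read.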
S2 tox = cell viability loss in ATXN counter-screen; Potency, µM (highest dose often 56.7 µM), usual class: cytotoxic; actives 0.49% (n = 400,000); S2 cells (HEK-293 line with an ATXN2-luciferase reporter) viability, CellTiter-Fluor protease fluorescence, 24 h; note: nearly all actives have a fitted effect of over 40% in size
Numbers without * were called inactive; ! = not active in a repeat. Only some compounds are listed: those with a hit (about 3.8% of all), similar ones and a draw of the others. Calls come from the whole dose curve; as a rule, active = well fitted curve in the direction sought with a large enough effect; inconclusive = small, poorly fitted or top-dose-only effect, or another doubt; inactive = no such curve, though single readings can be large; an effect the other way counts as inactive or inconclusive. Potency is the fitted concentration of half-maximal effect.

For Cc1ccc(Cl)cc1NC(=O)c1ccc(-c2nc(CSc3ccccc3)c(C)o2)cc1 the results were ATXN2 expr inh inconclusive, Nrf2 block 13µM*, TGFb SMAD3 inh -18%, HepG2 viability -22%, A549 viability -4% and S2 tox inactive.
O=C1C(c2ccccc2)=[N+]([O-])c2ccccc21 was read as ATXN2 expr inh inconclusive, Nrf2 block 2%, TGFb SMAD3 inh inconclusive, HepG2 viability 11µM*, A549 viability 1% and S2 tox inconclusive.
Screening O=C(/C=C/c1ccccc1)c1ccc2ccccc2c1 returned ATXN2 expr inh 62%, Nrf2 block inconclusive, TGFb SMAD3 inh inconclusive, HepG2 viability 20µM*, A549 viability 3% and S2 tox inactive.
CCn1c(=O)c(C(=O)CN2CCCc3ccccc32)c(N)n(Cc2ccccc2)c1=O was read as ATXN2 expr inh -2%, Nrf2 block 16µM*, TGFb SMAD3 inh 11µM*!, HepG2 viability -18%, A549 viability -3% and S2 tox inactive.
For CN(C)c1ccc(S(=O)(=O)N2CCCCC2)cc1NC(=O)CN1C(=O)NC2(CCCC2)C1=O the results were ATXN2 expr inh 3%, Nrf2 block -11%, TGFb SMAD3 inh 0%, HepG2 viability -8%, A549 viability -4% and S2 tox inactive.
For CSc1ccccc1NC(=O)C1=CC(c2ccc3c(c2)OCO3)=NS(=O)(=O)N1C the results were ATXN2 expr inh -18%, Nrf2 block 0%, TGFb SMAD3 inh -10%, HepG2 viability -9%, A549 viability 7% and S2 tox inconclusive.
Screening CCN1CCN(Cc2ccc(NC(=O)c3ccc(C)c(NC(=O)c4cncc(-c5cccs5)c4)c3)cc2C(F)(F)F)CC1 returned ATXN2 expr inh 14µM*, Nrf2 block 8.2µM*, TGFb SMAD3 inh inconclusive, HepG2 viability 10µM* and A549 viability inconclusive.
`CCOC(=O)N1CCN(S(=O)(=O)/C=C/c2ccccc2)CC1` gave Nrf2 block 5%, TGFb SMAD3 inh -17%, HepG2 viability -14% and A549 viability -9%.
For CC1=CCC2(CO)COC(c3ccccc3O)C1C2 (centres undefined) the results were ATXN2 expr inh -4%, Nrf2 block 3%, TGFb SMAD3 inh 0%, HepG2 viability 2%, A549 viability -1% and S2 tox inactive.
Screening CCOC(=O)c1ccc(NC(=O)C2COc3ccccc3O2)cc1 (centres undefined) returned ATXN2 expr inh 4%, Nrf2 block 0%, TGFb SMAD3 inh 15%, HepG2 viability -18%, A549 viability -2% and S2 tox inactive.
For Cc1sc2ncnc(N3CCN(c4ncccn4)CC3)c2c1C the results were ATXN2 expr inh -19%, Nrf2 block 15µM*, TGFb SMAD3 inh inconclusive, HepG2 viability -10%, A549 viability -12% and S2 tox inactive.
For COc1cc(/C=C2\CCc3ccccc3C2=O)cc(OC)c1OC the results were ATXN2 expr inh -1%, Nrf2 block -28%, TGFb SMAD3 inh inconclusive, HepG2 viability 19%, A549 viability 5% and S2 tox inactive.
For COc1ccc(-n2c(C)nc3cc(C(=O)NC4CCCC4)ccc32)cc1 the results were ATXN2 expr inh -3%, TGFb SMAD3 inh -4%, HepG2 viability -53%, A549 viability 15% and S2 tox inactive.
For Cc1cccc(CSCc2ccc(C(=O)NC(C)C)o2)c1 the results were ATXN2 expr inh -5%, Nrf2 block 21µM*, TGFb SMAD3 inh -4%, HepG2 viability 3%, A549 viability 1% and S2 tox inactive.
For CCOC(=O)c1cnc(-n2nc(C)cc2C)nc1NC1CCCC1 the results were ATXN2 expr inh inconclusive, Nrf2 block inconclusive, TGFb SMAD3 inh inconclusive, HepG2 viability 11µM*, A549 viability inconclusive and S2 tox inconclusive.
Screening CN(C)C1C(=O)c2ccccc2C1=O returned ATXN2 expr inh 15%, Nrf2 block 10%, TGFb SMAD3 inh 3%, HepG2 viability 3%, A549 viability 3% and S2 tox inactive.
N#Cc1nc(Nc2cc(F)cc(F)c2)c2ncn(CC(F)F)c2n1 was read as ATXN2 expr inh -16%, Nrf2 block inconclusive, TGFb SMAD3 inh -8%, HepG2 viability -28%, A549 viability -4% and S2 tox inconclusive.
`COc1cccc(-c2sc3ccccc3c2-c2ccc(OCCN3CCCCC3)cc2)c1` gave ATXN2 expr inh inconclusive, Nrf2 block 22%, TGFb SMAD3 inh 1%, HepG2 viability -41% and A549 viability 0%.
O=C1C=CC(=O)N1c1ccccc1N1C(=O)C=CC1=O was read as ATXN2 expr inh inconclusive, Nrf2 block inconclusive, TGFb SMAD3 inh inconclusive, HepG2 viability -95%, A549 viability inconclusive and S2 tox 35µM*.
For CS(=O)(=O)c1oc(-c2ccc(F)cc2)nc1S(=O)(=O)c1ccc(Cl)cc1 the results were Nrf2 block inconclusive, TGFb SMAD3 inh 3.2µM*, HepG2 viability 5µM* and A549 viability inconclusive.
`COc1cccc2c1C1COC3C4CC(C(=O)O)C(C(C2)N13)N4C` (centres undefined) gave ATXN2 expr inh 11µM*, Nrf2 block -4%, TGFb SMAD3 inh inconclusive, HepG2 viability -45%, A549 viability -10% and S2 tox inconclusive.
COc1ccc(CNC(=S)NCc2ccc(OC(C)C)cc2)cc1 was read as ATXN2 expr inh -9%, Nrf2 block 5%, TGFb SMAD3 inh -18%, HepG2 viability 18µM*, A549 viability 12% and S2 tox inactive.
`Cc1c(-c2nsc(NC(=O)c3cccs3)n2)nnn1-c1ccc(Br)cc1` gave ATXN2 expr inh inconclusive, Nrf2 block inconclusive, TGFb SMAD3 inh -26%, HepG2 viability -37%, A549 viability -3% and S2 tox 32µM*.
For COc1ccc(CNC(=O)c2ccc3nc(CCc4ccccc4)oc3c2)cc1OC the results were ATXN2 expr inh 28µM*, TGFb SMAD3 inh 3%, HepG2 viability -23%, A549 viability -21% and S2 tox inconclusive.
`CC(C)(C)C(=O)CSc1ccc(S(=O)(=O)N2CCN(Cc3ccccc3)CC2)cn1` gave ATXN2 expr inh 6%, Nrf2 block 1%, TGFb SMAD3 inh inconclusive, HepG2 viability -2%, A549 viability 4% and S2 tox inactive.
